ChEMBL document CHEMBL1157539, “Thousands of chemical starting points for antimalarial lead identification” (Nature, 2010)
Several values for one entry are separate records, joined by “and”; a condition that tells them apart may be missing. Equal entries are not always repeated.

Test system: Plasmodium falciparum
Assay: GSK_TCMDC: Inhibition of Plasmodium falciparum 3D7 in whole red blood cells, using parasite LDH activity as an index of growth. Test compounds present at 2uM
Type: functional

Structure (SMILES)	Inhibition
COc1ccc(CNCc2ccc(F)cc2)cc1-c1cccc(S(=O)(=O)NCCN2CCCC2)c1.O=C(O)C(F)(F)F	100%
COC(=O)c1sc2ccccc2c1NC(=O)c1ccc(C)c(C)c1	88%
COc1ccc2nccc([C@@H](O)CN3CCC(NCc4cnc5c(c4)NC(=O)CS5)C(F)C3)c2c1.Cl (stereo not given in full)	90%
COc1cccc(CNC(=O)NC2CCN(c3ccnc(Nc4ccc(F)cc4)n3)C2)c1 (stereo not given)	94%
CC(Sc1nnc(-c2cccs2)[nH]1)C(=O)c1c[nH]c2ccccc12 (stereo not given)	94%
O=C(NC1CCC(N2CCC(Cc3ccc(F)cc3)CC2)CC1)c1cc2ccccc2[nH]1 (stereo not given)	98%
CC(C)Cn1c2ccccc2c2nc3nc(N)nc(N)c3nc21	93%
N#Cc1ccc(/C=C/C(=O)NCCCCCN2CCCN(C(=O)Nc3ccc(Cl)c(C(F)(F)F)c3)CC2)cc1	98%
COc1ccc(S(=O)(=O)NC2CCN(CCCOc3ccnc4cc(Cl)ccc34)C2)cc1OC (stereo not given)	91%
COc1cccc(NC(=O)Nc2ccc(Nc3nc(C)cc(N4CCCC4)n3)cc2)c1	100%
O=C(Nc1ccc(C(F)(F)F)cc1)c1ccc(S(=O)(=O)NCC2CCCN(CC3CCCCC3)C2)cc1.O=C(O)C(F)(F)F (stereo not given)	93%
CC(=O)c1cccc(Nc2nc3ccc(OCc4cc(Cl)cc(Cl)c4)c(C#N)c3[nH]2)c1	86%
COc1cccc(NC(=O)c2ccc(NCCCN3CCC(C)CC3)c([N+](=O)[O-])c2)c1	100%
Cc1cc(=NN=Cc2ccccc2F)c2cccc(C)c2[nH]1	100%
COc1ccc2c(=NN=Cc3ccc(OC)c4ccccc34)cc(C)[nH]c2c1	100%
CCc1sc(N2CCC(C)CC2)nc1C(=O)Nc1ccc(F)cc1C(F)(F)F	94%
CN(C)c1ccc(CN2CCC(NC(=O)c3ccc(-c4ccccc4Cl)s3)CC2)cc1.O=C(O)C(F)(F)F	82%
O=C1Nc2cccc3c2C1(CCCCN1CCC(c2cc4ccncc4[nH]2)CC1)CCC3 (stereo not given)	99% and 97%
Cc1cc(N[C@@H](Cc2ccccc2)C(=O)NCCc2ccccc2)nc(NCCc2ccccc2)n1.O=C(O)C(F)(F)F	100%
COCCN1CCN(Cc2cccc(-c3ccc(-c4nc5ccccc5[nH]4)cc3)c2)CC1.O=C(O)C(F)(F)F	100%

Structure (SMILES)	Inhibition
Cc1cc(Nc2ccc3ccccc3c2)n2ncnc2n1	96%
CCCC(CNC(=O)c1cc2c(Cl)cc(Cl)cc2[nH]1)CNc1cc(=O)c2ccccc2[nH]1.O=C(O)C(F)(F)F (stereo not given)	100%
Cc1c(S(=O)(=O)Nc2cccc(CCN3CCCCC3CCN3CCCC3)c2)sc2ccc(Cl)cc12 (stereo not given)	93%
CC(C)[C@H](NC(=O)c1ccc(O)c(-c2ccc(Cl)c(Cl)c2)c1)C(=O)NCCN1CCCC1	98%
Br.CCCCC(NCC)c1ccc(OCCOc2ccc(C(CCCC)NCC)cc2)cc1 (stereo not given)	100%
CCCCCC(C)C(C)c1cc(OC(N)=O)c2c(c1)OC(C)(C)C=C2c1ccncc1 (stereo not given)	96%
CN(CCN)Cc1cccc(-c2cccc(-c3nc4cc(F)ccc4[nH]3)c2)c1.O=C(O)C(F)(F)F	95%
CO/C(=C\C=C\c1cc2cc(Cl)c(Cl)cc2[nH]1)C(=O)NCCCN1CCN(C2CCCCC2)CC1	99%
Cc1nc(N)nc(N)c1-c1ccc(Br)c([N+](=O)[O-])c1	95%
CSc1nnc2n(Cc3ccccc3)c(=O)c3c(n12)-c1ccccc1CC31CCCCC1	93%
COc1ccc(Cl)cc1N1CCN(CCCNC(=O)c2ccc(-c3nc4cc(Cl)c(F)cc4[nH]3)c(F)c2)CC1	100%
O=C(/C=C/c1ccc(Cl)c(Cl)c1)NC1CCC(CN2CCC(c3coc4ccccc34)CC2)CC1 (stereo not given)	100%
CC(CN1CCN(C)CC1)C(=O)Nc1ccc(-c2cccc(-c3nc4cc(F)ccc4[nH]3)c2)cc1 (stereo not given)	100%
CCc1ccc(CN2CCCCC(NC(=O)c3cc(-c4ccccc4F)cs3)C2)cc1.O=C(O)C(F)(F)F (stereo not given)	87%
Clc1ccc(CNc2ccnc(NCc3ccc4c(c3)OCCCO4)n2)c(Cl)c1	94%
COc1cc2nc(NCCN3CCOCC3)n3nc(-c4ccccc4)nc3c2cc1OC	96%
CCN1CCN(c2cc(C)c3cc(NC(=O)c4cc(OC)cc(OC)c4)ccc3n2)CC1	100%
C=Cc1ccccc1C1(O)CCN(CCCCNC(=O)c2ccc(-c3ccc(C#N)cc3)cc2)CC1	88%
CCOC(=O)c1cc(C(=O)NCCCCN2CCC(c3cn(C)c4ccccc34)CC2)ccc1-c1ccc(C(F)(F)F)cc1	91%
CC(C)NCc1ccc(-c2ccc(NC(=O)c3cccc(C#N)c3)cc2)cc1.O=C(O)C(F)(F)F	99%

Test system: Plasmodium falciparum
Assay: GSK_TCMDC: Inhibition of Plasmodium falciparum Dd2 in whole red blood cells, using parasite LDH activity as an index of growth. Test compounds present at 2uM
Type: functional

Structure (SMILES)	Inhibition [%]
COc1ccc(CNCc2ccc(F)cc2)cc1-c1cccc(S(=O)(=O)NCCN2CCCC2)c1.O=C(O)C(F)(F)F	54
COC(=O)c1sc2ccccc2c1NC(=O)c1ccc(C)c(C)c1	48
COc1ccc2nccc([C@@H](O)CN3CCC(NCc4cnc5c(c4)NC(=O)CS5)C(F)C3)c2c1.Cl (stereo not given in full)	90
COc1cccc(CNC(=O)NC2CCN(c3ccnc(Nc4ccc(F)cc4)n3)C2)c1 (stereo not given)	64
CC(Sc1nnc(-c2cccs2)[nH]1)C(=O)c1c[nH]c2ccccc12 (stereo not given)	58
O=C(NC1CCC(N2CCC(Cc3ccc(F)cc3)CC2)CC1)c1cc2ccccc2[nH]1 (stereo not given)	39
CC(C)Cn1c2ccccc2c2nc3nc(N)nc(N)c3nc21	0
N#Cc1ccc(/C=C/C(=O)NCCCCCN2CCCN(C(=O)Nc3ccc(Cl)c(C(F)(F)F)c3)CC2)cc1	13
COc1ccc(S(=O)(=O)NC2CCN(CCCOc3ccnc4cc(Cl)ccc34)C2)cc1OC (stereo not given)	56
COc1cccc(NC(=O)Nc2ccc(Nc3nc(C)cc(N4CCCC4)n3)cc2)c1	100
O=C(Nc1ccc(C(F)(F)F)cc1)c1ccc(S(=O)(=O)NCC2CCCN(CC3CCCCC3)C2)cc1.O=C(O)C(F)(F)F (stereo not given)	0
CC(=O)c1cccc(Nc2nc3ccc(OCc4cc(Cl)cc(Cl)c4)c(C#N)c3[nH]2)c1	45
COc1cccc(NC(=O)c2ccc(NCCCN3CCC(C)CC3)c([N+](=O)[O-])c2)c1	46
Cc1cc(=NN=Cc2ccccc2F)c2cccc(C)c2[nH]1	14
COc1ccc2c(=NN=Cc3ccc(OC)c4ccccc34)cc(C)[nH]c2c1	99
CCc1sc(N2CCC(C)CC2)nc1C(=O)Nc1ccc(F)cc1C(F)(F)F	65
CN(C)c1ccc(CN2CCC(NC(=O)c3ccc(-c4ccccc4Cl)s3)CC2)cc1.O=C(O)C(F)(F)F	27
O=C1Nc2cccc3c2C1(CCCCN1CCC(c2cc4ccncc4[nH]2)CC1)CCC3 (stereo not given)	0
Cc1cc(N[C@@H](Cc2ccccc2)C(=O)NCCc2ccccc2)nc(NCCc2ccccc2)n1.O=C(O)C(F)(F)F	57
COCCN1CCN(Cc2cccc(-c3ccc(-c4nc5ccccc5[nH]4)cc3)c2)CC1.O=C(O)C(F)(F)F	50

Structure (SMILES)	Inhibition [%]
Cc1cc(Nc2ccc3ccccc3c2)n2ncnc2n1	95
CCCC(CNC(=O)c1cc2c(Cl)cc(Cl)cc2[nH]1)CNc1cc(=O)c2ccccc2[nH]1.O=C(O)C(F)(F)F (stereo not given)	94
Cc1c(S(=O)(=O)Nc2cccc(CCN3CCCCC3CCN3CCCC3)c2)sc2ccc(Cl)cc12 (stereo not given)	10
CC(C)[C@H](NC(=O)c1ccc(O)c(-c2ccc(Cl)c(Cl)c2)c1)C(=O)NCCN1CCCC1	83
Br.CCCCC(NCC)c1ccc(OCCOc2ccc(C(CCCC)NCC)cc2)cc1 (stereo not given)	99
CCCCCC(C)C(C)c1cc(OC(N)=O)c2c(c1)OC(C)(C)C=C2c1ccncc1 (stereo not given)	0
CN(CCN)Cc1cccc(-c2cccc(-c3nc4cc(F)ccc4[nH]3)c2)c1.O=C(O)C(F)(F)F	19
CO/C(=C\C=C\c1cc2cc(Cl)c(Cl)cc2[nH]1)C(=O)NCCCN1CCN(C2CCCCC2)CC1	97
Cc1nc(N)nc(N)c1-c1ccc(Br)c([N+](=O)[O-])c1	2
CSc1nnc2n(Cc3ccccc3)c(=O)c3c(n12)-c1ccccc1CC31CCCCC1	0
COc1ccc(Cl)cc1N1CCN(CCCNC(=O)c2ccc(-c3nc4cc(Cl)c(F)cc4[nH]3)c(F)c2)CC1	91
O=C(/C=C/c1ccc(Cl)c(Cl)c1)NC1CCC(CN2CCC(c3coc4ccccc34)CC2)CC1 (stereo not given)	41
CC(CN1CCN(C)CC1)C(=O)Nc1ccc(-c2cccc(-c3nc4cc(F)ccc4[nH]3)c2)cc1 (stereo not given)	99
CCc1ccc(CN2CCCCC(NC(=O)c3cc(-c4ccccc4F)cs3)C2)cc1.O=C(O)C(F)(F)F (stereo not given)	12
Clc1ccc(CNc2ccnc(NCc3ccc4c(c3)OCCCO4)n2)c(Cl)c1	20
COc1cc2nc(NCCN3CCOCC3)n3nc(-c4ccccc4)nc3c2cc1OC	98
CCN1CCN(c2cc(C)c3cc(NC(=O)c4cc(OC)cc(OC)c4)ccc3n2)CC1	90
C=Cc1ccccc1C1(O)CCN(CCCCNC(=O)c2ccc(-c3ccc(C#N)cc3)cc2)CC1	64
CCOC(=O)c1cc(C(=O)NCCCCN2CCC(c3cn(C)c4ccccc34)CC2)ccc1-c1ccc(C(F)(F)F)cc1	6
CC(C)NCc1ccc(-c2ccc(NC(=O)c3cccc(C#N)c3)cc2)cc1.O=C(O)C(F)(F)F	77
